Source: PubChem BioAssay AID1619 (SRMLSC, 2009)
Screen size: about 220,000 compounds; about 830 (0.38%) were called active.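 How the source made its calls: active means compound inhibiting the enzyme by more than half at any dose during confirmatory dose-response retesting; inconclusive means strong single-dose inhibitors picked by rank but not retested; inactive means the rest.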 The list is a sample of the results. Results with a measured potency or affinity are listed apart.

What follows are compounds tested against Leucine aminopeptidase (Plasmodium falciparum (isolate 3D7)) (UniProt Q8IL11) (assay: P. falciparum M17LAP inhibitors, primary screen, biochemical, fluorogenic H-Leu-NHMec substrate, 1536-well (AID 1619;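 further: plate controls were full reaction with DMSO carrier for no effect and no enzyme background for full effect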)). Conditions: recombinant M17LAP, H-Leu-NHMec fluorogenic kinetic assay; at 30 µM; stronger effect = higher value.
Chain of Leucine aminopeptidase (Plasmodium falciparum (isolate 3D7)) (Q8IL11 whole entry, looked up): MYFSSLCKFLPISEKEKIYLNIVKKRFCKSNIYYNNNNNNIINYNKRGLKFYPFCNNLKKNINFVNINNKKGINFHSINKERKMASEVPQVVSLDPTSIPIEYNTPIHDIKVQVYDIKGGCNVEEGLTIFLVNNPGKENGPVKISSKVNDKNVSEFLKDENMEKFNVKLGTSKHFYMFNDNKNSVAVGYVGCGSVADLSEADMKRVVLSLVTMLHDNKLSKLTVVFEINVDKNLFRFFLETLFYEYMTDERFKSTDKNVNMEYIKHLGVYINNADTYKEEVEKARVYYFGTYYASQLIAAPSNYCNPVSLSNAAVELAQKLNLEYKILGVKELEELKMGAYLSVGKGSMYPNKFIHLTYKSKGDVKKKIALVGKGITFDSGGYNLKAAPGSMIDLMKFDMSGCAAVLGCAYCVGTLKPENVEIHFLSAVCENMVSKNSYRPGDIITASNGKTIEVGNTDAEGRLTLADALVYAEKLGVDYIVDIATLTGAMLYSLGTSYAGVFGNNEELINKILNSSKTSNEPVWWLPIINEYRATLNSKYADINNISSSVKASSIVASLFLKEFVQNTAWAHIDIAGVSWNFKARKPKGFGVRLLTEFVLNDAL

inhibition, inactive:
CC(/C=N/NC(=O)c1ccccn1)=C\c1ccco1 9.53%
Cc1ccc([N+](=O)[O-])cc1-c1ccc(/C=N\n2nnnc2N)o1 14.9%
CSc1ccc(Cl)c(C(=O)OCC(=O)N(C)CCC#N)c1 1.64%
Cc1ccc(C)c(N(C(=O)Cn2nnc3ccccc32)C(C(=O)NCc2ccco2)c2ccncc2)c1 (stereo not given) -0.41%
O=C1CCC(=O)N1CN(C(=O)c1ccco1)c1ccccc1 -2.98%
O=C(Cc1ccccc1)NN1C(=O)c2ccccc2C1=O 23.7%
Cc1ccc(SCC(=O)NN2C(=O)c3ccccc3C2=O)cc1 2.07%
CCOc1cc(OCC)cc(C(=O)NC(=S)Nc2cccc(C(F)(F)F)c2)c1 3%
COC(=O)c1[nH]c(C)c(/C(O)=C2\C(=O)C(=O)N(CCN3CCOCC3)C2c2ccc(C)o2)c1C (stereo not given) 3.85%
COc1ccc(/C=C/C2=NN(C)C(=O)CC2)cc1 48.2%
Cc1ccc(NC(=O)c2cc(NC(=O)c3ccccc3C(=O)O)ccc2N2CCCCC2)cc1 -63%
O=C(O)CCC(=O)Nc1ccc(N2CCCCC2)c(C(=O)O)c1 10.6%
C/C(=N\NC(N)=S)C1(C)CC2(CC(C)(C)OC2=O)C(=O)O1 (stereo not given) -1.04%
Nc1nc(SCC(=O)N2N=C3/C(=C/c4ccco4)CCCC3C2c2ccco2)n[nH]1 (stereo not given) 9.23%
O=C(CSc1nccc(=O)[nH]1)N1N=C2/C(=C/c3ccco3)CCCC2C1c1ccco1 (stereo not given) 13.7%
COc1c(Cl)cc(-c2noc(C)c2C(=O)NCc2ccc3c(c2)OCO3)cc1Cl 2.83%
Cc1ccnc(NC(=O)C2CCC(CNc3c(N4CCCC4)c(=O)c3=O)CC2)c1 (stereo not given) 15.6%
CC(C)Nc1nnc(SC(C)C(=O)Nc2ccc(Cl)cn2)s1 (stereo not given) 5.71%
COC(=O)N/N=C/c1ccc(OC(=O)/C=C/c2ccco2)cc1 -6.97%
CCOc1cccc2sc(N(CCN(CC)CC)C(=O)c3cccc([N+](=O)[O-])c3)nc12 3.1%
COc1cc(NS(=O)(=O)c2ccc(NC(C)=O)cc2)nc(OC)n1 -0.66%
O=C(CSC1=NCCS1)Nc1ccc(S(=O)(=O)NC2CCCCC2)cc1 8.51%
O=C(COC(=O)c1n[nH]c2ccccc12)c1cc(F)ccc1F 3.93%
COC(=O)c1cc(NC(C)=O)ccc1N1CCOCC1 8.76%
CC(C)(C)c1ccc(C2C(C#N)=C(N)Oc3n[nH]c(-c4cccnc4)c32)cc1 (stereo not given) 3.44%
Cc1ccc(Cn2ccc(NC(=O)c3cc4nc5c(c(C(F)(F)F)n4n3)CCc3ccccc3-5)n2)cc1 13.9%
COc1ccc(CC(CC(=O)O)C(=O)NCc2ccccc2)cc1 (stereo not given) -4.42%
COc1ccc(NC(=O)C(Cc2ccccc2)n2cccc2)cc1 (stereo not given) -2.31%
COc1ccc(OC)c(NC(=O)C(CC(=O)O)Cc2ccc(Cl)cc2)c1 (stereo not given) 35.7%
COc1ccc(C(CC(=O)Nc2ccc(F)cc2)c2ccccc2)cc1 (stereo not given) -0.86%
COc1ccc(NC(=O)C(CC(=O)O)Cc2ccc(C)cc2)cc1 (stereo not given) 53%
COc1ccc(NC(=O)C(CC(=O)O)C(C)c2ccccc2)cc1 (stereo not given) -2.5%
COc1ccc(NC(=O)Cc2ccccc2)cc1 34.6%
CCOc1ccc(NC(=O)C(CC(=O)O)Cc2ccccc2)cc1 (stereo not given) 1.68%
CCOC(=O)Nc1ccc2nc3n(c(=O)c2c1)CCCCC3 9.64%
COc1ccc2ccccc2c1CN1CCN(Cc2ccccc2)CC1 7.12%
CN1CCN(c2cc(=O)n(Cc3ccc(F)cc3)c(=O)[nH]2)CC1 -0.83%
COc1ccc(-c2nc(=S)[nH][nH]2)cc1OC -3.54%
O=C(O)CC(NNC(=O)c1ccccc1)C(=O)Nc1ccc([N+](=O)[O-])cc1 (stereo not given) 4.13%
O=C(O)CC(Cc1ccc(Cl)cc1)C(=O)Nc1ccc([N+](=O)[O-])cc1 (stereo not given) 44.7%
c1ccc(COc2ccc(CNCc3cccs3)cc2)cc1 0.61%
Cc1cc(NC(=O)CSc2nnc(CNc3ccc(F)cc3)n2C2CCCCC2)no1 -6.09%
COc1cc2nc(C3CCC3)nc(N3CCN(c4ccccc4OC)CC3)c2cc1OC 7.31%
CCOc1c(Br)cc(CNC2CCCCCCC2)cc1OC -3.96%
COc1cc(CNc2ccc(N3CCOCC3)cc2)cc(Br)c1OC -2.11%
COc1cc(CO)cc(Br)c1OCC(=O)O -4.17%
CCOc1c(Br)cc(CNc2ccc3c(c2)OCCO3)cc1OC 2.99%
CCOC(=O)c1nc(Nc2ccc(C(=O)O)cc2)c2ccccc2n1 23.8%
CCOc1ccc(N2C(=O)/C(=C/c3ccccc3)N=C2SC)cc1 2.97%
COC1=C(OC)C(=O)C(CCCCCCCCCCO)=C(C)C1=O -2.37%
CS(=O)(=O)N(CC(=O)NC1CCCCC1)Cc1ccc(Cl)cc1 4.5%
CN(c1cccc(NC(=O)CN2C(=O)c3ccccc3S2(=O)=O)c1)S(C)(=O)=O 51.6%
CC(C)NC(=O)CN1C(=O)c2ccccc2S1(=O)=O 7.45%
COc1ccc(NC(=O)CN2c3cccc4cccc(c34)S2(=O)=O)c(OC)c1 13.8%
O=C(CN1C(=O)c2ccccc2S1(=O)=O)Nc1cccnc1 27.9%
O=C(CN1C(=O)c2ccccc2S1(=O)=O)NC1CCCCCC1 5.61%
O=C(CN1C(=O)c2ccccc2S1(=O)=O)NC1CCCC1 33.2%
O=C(CN1c2cccc3cccc(c23)S1(=O)=O)Nc1ccccc1 2.82%
O=C(CCN1C(=O)c2ccccc2S1(=O)=O)Nc1ccccc1 6.82%
COc1ccc(NS(=O)(=O)c2cccc(C(=O)N/N=C/c3ccc4c(c3)OCCO4)c2)cc1 6.63%
